Activity calls are given as the source filed them. The calls were made as follows: active = hit-call score of the fitted dose curve at least 0.9, where 1 is the maximum; inactive = score below 0.9.
Test: ATG_PXRE_CIS: Attagene CIS-FACTORIAL HepG2 Assay for human Pregnane X Receptor Element (PXRE) (AID 2282957)
Conditions: HepG2 Attagene CIS-FACTORIAL PXRE reporter, mRNA; actives raise or lower the signal
Experimental: ATG_CIS is a cell-based, multiplexed-readout assay that uses HepG2, a human liver cell line, with measurements taken at 24 hours after chemical dosing in a 24-well plate.ATG_PXRE_CIS is one of 52 assay component(s) measured or calculated from the ATG_CIS assay. It is designed to make measurements of mRNA induction, a form of inducible reporter, as detected with fluorescence intensity signals by Reverse transcription polymerase chain reaction (RT-PCR) and Capillary electrophoresis technology.Data from the assay component ATG_PXRE_CIS was analyzed into 1 assay endpoint. This assay endpoint, ATG_PXRE_CIS, was analyzed with bidirectional fitting relative to DMSO as the negative control and baseline of activity. Using a type of inducible reporter, measures of mRNA for gain or loss-of-signal activity can be used to understand the reporter gene at the transcription factor-level as they relate to the gene NR1I2. Furthermore, this assay endpoint can be referred to as a primary readout, because this assay has produced multiple assay endpoints where this one serves a reporter gene function. To generalize the intended target to other relatable targets, this assay endpoint is annotated to the nuclear receptor intended target family, where the subfamily is non-steroidal.
Human liver HepG2 cells are transiently transfected with multiple reporter transcription units (MRTUs) in 6-well plates using FuGene 6 reagent (Roche; 3 ml FuGene/1 mg DNA). The MRTU constructs are regulated by a cis-regulating element (promoter). […] A major difference between the CIS and TRANS system is that in CIS activities of endogenous TFs are measured, whereas the TRANS assay evaluates changes in activities of exogenous, chimeric NR-Gal4 proteins. […] At the end of 24 hour incubation, total RNA was isolated using TriZol reagent (Invitrogen). The isolated RNA is then reverse-transcribed using oligo(dT) primer and Mo-MLV reverse transcriptase (Invitrogen) with DNAse I (Ambion) treatment for 30 min. The one-tenth of the produced cDNA was amplified by PCR using Taq DNA polymerase (Invitrogen) and two reporter sequence-specific primers. The PCR products were fluorescently labeled by primer extension with 6-arboxyfluorescein (6-FAM) 5'-labeled reporter sequence-specific primer (2 min at 95 C, 20 s at 68 C and 10 min at 72 C) and these products were digested with 5U of HpaI (New England Biolabs) for 2h at 37 C. The fragments were purified using Qiaquick PCR columns (Qiagen), analyzed on an ABI 3130xL genetic analyzer (Applied Biosystems) with peak positions identified by using a set of X-rhodamine (ROX)-labeled MapMarker1000 molecular weight standards (BioVentures). The raw capillary electrophoresis data was processed using Attagraph software (Attagene).

SMILES	AC50	outcome
CC(=O)OC[C@H]1O[C@@](COC(C)=O)(O[C@H]2O[C@H](COC(C)=O)[C@@H](OC(C)=O)[C@H](OC(C)=O)[C@H]2OC(C)=O)[C@@H](OC(C)=O)[C@@H]1OC(C)=O	20.1 µM (active)	
CC1(C)C(=O)N(Br)C(=O)N1Br		inactive
O=C(NS(=O)(=O)/C=C/c1ccccc1)c1ccc(F)cc1Cl	34.9 µM (active)	
O=C(O)c1cc(N=Nc2ccc(S(=O)(=O)Nc3ccccn3)cc2)ccc1O		inactive
CCOC(=O)COc1ccc2c(c1)CC(NCC(O)c1cccc(Cl)c1)CC2 (stereo not given)		inactive
CC(O)CN(CCN(CC(C)O)CC(C)O)CC(C)O (stereo not given)		inactive
COCCOCCOCCOC		inactive
CNCc1ccc(NC(=O)c2c[nH]c3c2C(=O)CCC3)cc1		inactive
COC(=O)CC(=O)OC		inactive
CCc1cc(SCc2sc(-c3ccc(C(F)(F)F)cc3)nc2CN2CCN(c3ccc(OC)cc3)CC2)ccc1OCC(=O)O		inactive
COc1cccc(-c2ccc(/C=C\CN3CCCCCC3)cc2Cl)c1	3.67 µM (active)	
NC(=O)NO		inactive
C=CC(=C)CCC=C(C)C	18.8 µM (active)	
COC(=O)c1c(Cl)c(Cl)c(C(=O)OC)c(Cl)c1Cl	25.8 µM (active)	
O=P(OC(CCl)CCl)(OC(CCl)CCl)OC(CCl)CCl	0.371 µM (active)	
CCOCCOCCOCCO		inactive
CC(C)CC(C)(O)C#CC(C)(O)CC(C)C (stereo not given)	12.7 µM (active)	
Cn1c(=O)cc(Oc2ccc(F)cc2F)c2cnc(NCC(C)(C)O)nc21		inactive
C=CCCCCCCCCC(=O)O		inactive
Fc1ccccc1[C@@H](F)COC1CCC(Nc2ncnc3[nH]ncc23)CC1 (stereo not given in full)	25.4 µM (active)	

SMILES	AC50	outcome
Cc1ccc(N)cc1O		inactive
O=c1[nH]c2ccc(S(=O)CCN3CCC(Cc4ccc(F)cc4)CC3)cc2o1 (stereo not given)	26.3 µM (active)	
CN(C)c1ccc(Cc2ccc(N(C)C)cc2)cc1	26.6 µM (active)	
CN(C)c1ccc(N=NS(=O)(=O)O)cc1		inactive
COCCOc1cc2cc(C(=O)NC3CCN(C(C)C)CC3)n(CC(=O)Nc3ccc(Cl)cn3)c2cn1	144 µM (active)	
CCCCCCc1ccc(O)cc1O		inactive
CC(C)=CCCC(C)=CC=O	4.7 µM (active)	
Cc1ccc(S(=O)(=O)O)cc1C		inactive
O=C1OC(=O)C2C3C=CC(C3)C12 (stereo not given)		inactive
CC(C)CCCCCCOC(=O)c1ccc(C(=O)OCCCCCCC(C)C)c(C(=O)OCCCCCCC(C)C)c1		inactive
COC(=O)c1ccccc1O		inactive
O=C1CCCCCN1		inactive
Cn1c(=O)c2c(ncn2C)n(C)c1=O		inactive
CCOc1cccc(-n2cc(C(=O)N3CCN(c4cc(C(=O)O)c5ccccc5c4)CC3)nc2-c2ccc(C)cc2)c1	41.4 µM (active)	
CNS(=O)(=O)c1cc(C(=O)N2CCC(CCN3C4CCC3CC(n3c(C)nc5ccccc53)C4)(c3cccc(F)c3)CC2)c(Cl)cc1F (stereo not given)	1.08 µM (active)	
CC(C)c1cccc(C(C)C)c1N1C(=O)c2ccc(O)cc2C1=O		inactive
COc1ccc2sc(C(=O)Nc3nnn[nH]3)c(OC(C)C)c2c1		inactive
CCCN(C1CCN(C(=O)C2CCNCC2)CC1)[C@@H]1CCc2ccc(OC)cc2C1	100 µM (active)	
COc1ccc(-n2nc(C(F)F)cc2-c2ccc(S(C)=O)cc2)cc1 (stereo not given)	26.6 µM (active)	
CC[C@H]1CC[C@H](NCc2cc3c(cc2OC)[C@H]2C[C@H]2C(=O)N3C)[C@H](c2ccccc2)N1	4.91 µM (active)	
